# PubChem BioAssay
# Unmarked numbers belong to inactive results.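 The calls were made as follows: active = inhibition at or above 50% relative to wild type and mutant plate controls; inactive = inhibition below 50%.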 Peptide text beside a SMILES is read from it. * marks the point of attachment. Cbz = O=C(OCc1ccccc1)*
# Test: loss of swimming-algae plug formation – whole organism, Chlamydomonas reinhardtii, WT vs cilia-less mutant, absorbance, 96-well, primary screen (AID 463189);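 also: 0% = wild type cc124 cells in DMSO and 100% = ciliumless bld1 mutant cells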
# Conditions: Chlamydomonas reinhardtii gravitaxis, OD600 absorbance, 2 days; at 10 µM; hits give high values
row,Compound,inhibition [%]
1,CCCN1C[C@H](CSC)C[C@@H]2c3cccc4[nH]cc(c34)C[C@H]21,5.65
2,Oc1cc2c(c(Cl)c1O)CCNCC2c1ccccc1 (stereo not drawn),6.8
3,N[C@@H](Cc1c[nH]c2ccc(O)cc12)C(=O)O,4.83
4,CCSC(=N)N,4.79
5,CN1CC(O)C(O)C(O)C1CO (stereo not drawn),10.5
6,NCCCCN=C(N)N,5.23
7,C#CCN(C)CCCOc1ccc(Cl)cc1Cl,24.1
8,CC(C)Cc1ccc([C@H](C)C(=O)O)cc1,8.1
9,CN1CCN(c2nc3cc(C(F)(F)F)ccc3n3cccc23)CC1,10.9
10,NC(Cc1cccc(-c2ccccc2CP(=O)(O)O)c1)C(=O)O (stereo not drawn),-2
11,O=c1ccn([C@@H]2O[C@H](COP(=O)(O)OP(=O)(O)O)[C@@H](O)[C@H]2O)c(=O)[nH]1,13.9
12,CC1C(=O)N(C)C(=O)c2nc[nH]c21 (stereo not drawn),7.36
13,CC(C)Cn1c(=O)n(C)c(=O)c2[nH]cnc21,1.72
14,CC12C(=O)OC(=O)C1(C)C1CCC2O1 (stereo not drawn),-3.97
15,CC1CC2C3CCC4=CC(=O)C=C[C@]4(C)[C@@]3(F)[C@@H](O)C[C@]2(C)[C@@]1(O)C(=O)CO (stereo partly drawn),5.99
16,O=C(O)CCCC[C@@H]1CCSS1,4.4
17,CC1COc2c(N3CCN(C)CC3)c(F)cc3c(=O)c(C(=O)O)cn1c23 (stereo not drawn),6.49
18,CC(C)[C@H](NC(=O)OCc1ccccc1)C(=O)N[C@H](C=O)Cc1ccccc1 (Cbz-Val-Phe-aldehyde),6.09
